# In PubChem BioAssay (NCI):
# The panel holds about 79,000 compounds, 15% with a hit somewhere; the sample as a whole holds those more often. Values without a mark were called inactive. The source made the active and inactive calls. Cut-off read from the data, not from the text of the source: active = growth inhibition above about 70%; inactive = the rest.
# Assay: NCI Yeast Anticancer Drug Screen. Data for the rad50 strain (AID 155);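 note: 0% = growth of vehicle-only cultures of the same strain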
# Details: S. cerevisiae rad50 strain growth inhibition; at 50.0 µM (retest, dose inferred, filed as 5.0); stronger effect = higher value
# Outline: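 Yeast carrying a defined DNA repair defect were exposed to test compounds, and growth was compared with vehicle-treated controls to give percent inhibition.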
row,SMILES,growth inhibition
1,Cc1cccc2c(C(O)CBr)cc(-c3ccc(Cl)cc3)nc12 (stereo not given),93% (active)
2,CN(C)C[C@H]1CC[C@@H](CN(C)C)C1=O,36%
3,CC1=C(SCCO)C(=O)c2ccccc2C1=O,99% (active)
4,COC(=O)CCNc1c2ccccc2nc2cccc([N+](=O)[O-])c12,98% (active)
5,CC(/C=C/c1ccc2c(c1)OCO2)[N+](=O)[O-] (stereo not given),97% (active)
6,COC(=O)C1=C(C)NC(C)=C(C(=O)OCCCN2CCC(c3ccccc3)(c3ccccc3)CC2)C1c1cccc([N+](=O)[O-])c1 (stereo not given),99% (active)
7,CCOC(=O)c1cnc2c(C(F)(F)F)cccc2c1N=[N+]=[N-],8%
8,O=[N+]([O-])c1cc2no[n+]([O-])c2cc1N1CCCCC1,74% (active)
9,COC(=O)c1ccc(NCC2=CC(=O)C=CC2=O)cc1O,96% (active)
10,CCCCCCCCNC(=O)C1=C(C)NC(C)=C(C(=O)NCCCCCCCC)C1,6%
11,S=C(Nc1ccc(Cl)c(Cl)c1)SCc1ccc2c(c1)OCO2,97% (active)
12,O=S(=O)(CCCl)c1ccccc1Cl,79% (active)
13,Nc1ccccc1CC(O)C(=O)O (stereo not given),94% (active)
14,CN(C)c1ccc(Sc2ccc3nc(N)nc(N)c3c2)cc1,41%
15,CC(C)C1=CCC2C(=C1)CCC1C(C)(C(=O)O)CCCC21C (stereo not given) (tested in a mixture with another compound),98% (active)
16,Cc1ccc(S(=O)(=O)Oc2cc(Cl)c(Cl)cc2Cl)cc1,7%
17,CSC(=S)Nc1cc(C)ccn1,99% (active)
18,CC(C)c1cc(C(C)C)c(O)c(C([O-])[O-])c1.CC(C)c1cc(C(C)C)c(O)c(C([O-])[O-])c1.CC(C)c1cc(C(C)C)c(O)c(C([OH2+])[OH2+])c1.CC(C)c1cc(C(C)C)c(O)c(C([OH2+])[OH2+])c1.[Cu+2].[Cu+2].[OH3+].[OH3+],31%
19,Cc1cc(I)ccc1N,79% (active)
20,CC(Br)C(=O)c1ccc2cc(Br)c3ccccc3c2c1 (stereo not given),41%

row,SMILES,growth inhibition
1,O=C(Nc1ccccc1)OCCc1ccc(Cl)c(Cl)c1,74% (active)
2,O=Cc1cccc2ccc3ccccc3c12,89% (active)
3,O=[N+]([O-])CC(SCc1ccccc1)c1ccc2c(c1)OCO2 (stereo not given),97% (active)
4,CC1(Cl)CC(O)C2(CC1Br)C1(C)OC1C1OC1(Br)C2(C)C (stereo not given),79% (active)
5,Cc1cc(O)cc(O)c1N=Nc1ccc([N+](=O)[O-])cc1,98% (active)
6,CCCCCCCCCCCCCC[N+](C)(CC(=O)[O-])Cc1ccccc1 (stereo not given),99% (active)
7,CC1=NN(c2cccc(Cl)c2)C(=O)C1,99% (active)
8,CC(=O)OCc1ccc(O)c(C=O)c1,66%
9,Cc1ccc2ccc3cccc4ccc1c2c34,41%
10,Cc1nc(-[n+]2nc(-c3ccncc3)nn2-c2ccccc2)sc1C,21%
11,C(CCSC1=NCCN1)CSC1=NCCN1 (tested in a mixture with another compound),98% (active)
12,CCCCCCCCCCC(=O)Cl,98% (active)
13,COC1C=COC2(C)Oc3c(C)c(O)c4c(c3C2=O)/C(=N/C2CCC(O)OC2C)C=C(NC(=O)/C(C)=C\C(=O)C2CC2C(O)C(C)C(O)C(C)C(OC(C)=O)C1C)C4=O (stereo not given),37%
14,S=c1[nH]nc(Nc2ccc(Cl)cc2)s1,32%
15,O=C1CSC(/C=C/c2ccccc2)N1c1ccc(-c2ccc(-n3c(-c4ccccc4)nc4ccccc4c3=O)cc2)cc1 (stereo not given),78% (active)
16,O=C1C=CC(=O)N1c1ccc2c(c1)Cc1cc(NC(=O)C(F)(F)F)ccc1-2,91% (active)
17,Brc1ccc(-c2cc3c(cc2C2SCCS2)OCO3)cc1,48%
18,Oc1ccc2ccccc2c1C(c1ccc(Cl)cc1)c1c(O)ccc2ccccc12,99% (active)
19,C[CH2][Sn]([CH2]C)([O]C(=O)C(OC(C)=O)c1ccccc1)[O]C(=O)C(OC(C)=O)c1ccccc1 (stereo not given),25%
20,Cc1ccc2ccc(O)cc2c1,33%

# Same assay, conditions: S. cerevisiae rad50 strain growth inhibition; at 50.0 µM; stronger effect = higher value
row,SMILES,growth inhibition
1,Cc1cccc2c(C(O)CBr)cc(-c3ccc(Cl)cc3)nc12 (stereo not given),93.8% (active)
2,CN(C)C[C@H]1CC[C@@H](CN(C)C)C1=O,70%
3,CC1=C(SCCO)C(=O)c2ccccc2C1=O,84.2% (active)
4,COC(=O)CCNc1c2ccccc2nc2cccc([N+](=O)[O-])c12,86% (active)
5,CC(/C=C/c1ccc2c(c1)OCO2)[N+](=O)[O-] (stereo not given),99.6% (active)
6,COC(=O)C1=C(C)NC(C)=C(C(=O)OCCCN2CCC(c3ccccc3)(c3ccccc3)CC2)C1c1cccc([N+](=O)[O-])c1 (stereo not given),94.5% (active)
7,CCOC(=O)c1cnc2c(C(F)(F)F)cccc2c1N=[N+]=[N-],29.4%
8,O=[N+]([O-])c1cc2no[n+]([O-])c2cc1N1CCCCC1,90% (active)
9,COC(=O)c1ccc(NCC2=CC(=O)C=CC2=O)cc1O,91% (active)
10,CCCCCCCCNC(=O)C1=C(C)NC(C)=C(C(=O)NCCCCCCCC)C1,-29.5%
11,S=C(Nc1ccc(Cl)c(Cl)c1)SCc1ccc2c(c1)OCO2,87.3% (active)
12,O=S(=O)(CCCl)c1ccccc1Cl,94.2% (active)
13,Nc1ccccc1CC(O)C(=O)O (stereo not given),93% (active)
14,CN(C)c1ccc(Sc2ccc3nc(N)nc(N)c3c2)cc1,60%
15,CC(C)C1=CCC2C(=C1)CCC1C(C)(C(=O)O)CCCC21C (stereo not given) (tested in a mixture with another compound),83.5% (active)
16,Cc1ccc(S(=O)(=O)Oc2cc(Cl)c(Cl)cc2Cl)cc1,-6.5%
17,CSC(=S)Nc1cc(C)ccn1,84.8% (active)
18,CC(C)c1cc(C(C)C)c(O)c(C([O-])[O-])c1.CC(C)c1cc(C(C)C)c(O)c(C([O-])[O-])c1.CC(C)c1cc(C(C)C)c(O)c(C([OH2+])[OH2+])c1.CC(C)c1cc(C(C)C)c(O)c(C([OH2+])[OH2+])c1.[Cu+2].[Cu+2].[OH3+].[OH3+],39.8%
19,Cc1cc(I)ccc1N,85.6% (active)
20,CC(Br)C(=O)c1ccc2cc(Br)c3ccccc3c2c1 (stereo not given),63.7%

row,SMILES,growth inhibition
1,O=C(Nc1ccccc1)OCCc1ccc(Cl)c(Cl)c1,86.7% (active)
2,O=Cc1cccc2ccc3ccccc3c12,99.3% (active)
3,O=[N+]([O-])CC(SCc1ccccc1)c1ccc2c(c1)OCO2 (stereo not given),90% (active)
4,CC1(Cl)CC(O)C2(CC1Br)C1(C)OC1C1OC1(Br)C2(C)C (stereo not given),62.6%
5,Cc1cc(O)cc(O)c1N=Nc1ccc([N+](=O)[O-])cc1,70.3% (active)
6,CCCCCCCCCCCCCC[N+](C)(CC(=O)[O-])Cc1ccccc1 (stereo not given),98.8% (active)
7,CC1=NN(c2cccc(Cl)c2)C(=O)C1,43.4%
8,CC(=O)OCc1ccc(O)c(C=O)c1,77.5% (active)
9,Cc1ccc2ccc3cccc4ccc1c2c34,25.6%
10,Cc1nc(-[n+]2nc(-c3ccncc3)nn2-c2ccccc2)sc1C,66.2%
11,C(CCSC1=NCCN1)CSC1=NCCN1 (tested in a mixture with another compound),99.2% (active)
12,CCCCCCCCCCC(=O)Cl,58.2%
13,COC1C=COC2(C)Oc3c(C)c(O)c4c(c3C2=O)/C(=N/C2CCC(O)OC2C)C=C(NC(=O)/C(C)=C\C(=O)C2CC2C(O)C(C)C(O)C(C)C(OC(C)=O)C1C)C4=O (stereo not given),9.3%
14,S=c1[nH]nc(Nc2ccc(Cl)cc2)s1,92.8% (active)
15,O=C1CSC(/C=C/c2ccccc2)N1c1ccc(-c2ccc(-n3c(-c4ccccc4)nc4ccccc4c3=O)cc2)cc1 (stereo not given),75.5% (active)
16,O=C1C=CC(=O)N1c1ccc2c(c1)Cc1cc(NC(=O)C(F)(F)F)ccc1-2,87.7% (active)
17,Brc1ccc(-c2cc3c(cc2C2SCCS2)OCO3)cc1,63.8%
18,Oc1ccc2ccccc2c1C(c1ccc(Cl)cc1)c1c(O)ccc2ccccc12,68.3%
19,C[CH2][Sn]([CH2]C)([O]C(=O)C(OC(C)=O)c1ccccc1)[O]C(=O)C(OC(C)=O)c1ccccc1 (stereo not given),37.7%
20,Cc1ccc2ccc(O)cc2c1,58.2%
